GLP-1R inv ag: inverse agonists of human GLP-1 receptor; P43220; HEK293 GLP-1R CRE-luciferase, luminescence, 24 h; GLP-1R form is constitutively active; Potency, µM (top dose mostly 38.3 µM), inactives show at the top dose activity change, negative = inhibition, hits mostly inhibitors; 410,000 compounds, 1.6% hits; AID 624417; also: potency is read from the fitted curve at half-maximal effect; % is scaled to controls: 0 for no effect and ±100 for the full control effect; nearly all actives have a fitted effect of over 55% in size
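Stable HEK293 clone (constitutively active GLP-1R + cAMP-response luciferase); 200 cells/uL plated, 12 h pre-culture, compound 24 hr, 37 deg C/5% CO2; detection reagent 12 min RT; luminescence.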
TRPML1 agonist: agonists of human TRPML1 channel. Q9GZU1. TRPML1-expressing cells, Ca2+ dye fluorescence, FDSS. activation, % (concentration not given with the values). 410,000 compounds, 0.12% hits. AID 624414; in the data active = activation above about 50%; inconclusive = mostly about 30% to 49%; also: 0% is about no effect
Target sequence (Q9GZU1 whole entry, looked up): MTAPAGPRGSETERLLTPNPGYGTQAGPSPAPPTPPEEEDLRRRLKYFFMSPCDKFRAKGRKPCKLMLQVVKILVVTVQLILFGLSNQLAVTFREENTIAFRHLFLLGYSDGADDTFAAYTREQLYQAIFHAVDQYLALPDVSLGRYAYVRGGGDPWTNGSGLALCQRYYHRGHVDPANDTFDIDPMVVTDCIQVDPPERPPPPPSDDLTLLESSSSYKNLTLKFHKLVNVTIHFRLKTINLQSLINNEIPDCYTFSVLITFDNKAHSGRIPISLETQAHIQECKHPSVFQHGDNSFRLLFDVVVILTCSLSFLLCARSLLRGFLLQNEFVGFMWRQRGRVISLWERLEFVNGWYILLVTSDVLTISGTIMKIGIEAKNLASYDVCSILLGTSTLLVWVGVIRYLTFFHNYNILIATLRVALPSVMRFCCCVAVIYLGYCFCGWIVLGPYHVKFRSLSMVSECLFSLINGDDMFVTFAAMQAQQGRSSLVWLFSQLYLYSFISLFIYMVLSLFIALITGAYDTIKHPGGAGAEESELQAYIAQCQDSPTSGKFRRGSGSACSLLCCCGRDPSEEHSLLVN
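Tetracycline-induced TRPML1-DL cells are seeded and incubated overnight before loading with a no-wash Ca2+ dye and quencher. Agonist activity is taken from the 110 s fluorescence read following compound pin-transfer on an FDSS, before EC80 54-4 challenge.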
TRPML1 inh: human mucolipin-1 channel inhibition; Q9GZU1; activity change, negative = inhibition, % (test concentration not listed); 390,000 compounds, 0.02% hits; TRPML1-inducible cells, Ca2+ dye fluorescence, FDSS; hits give low values; inhibition of EC80 agonist-evoked calcium signal; in the data active = activity change below about -50%; inconclusive = between about -30% and that limit;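 also: stimulus is agonist 54-4 at its EC80 concentration; % is scaled to controls: 0 for no effect and ±100 for the full control effect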
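TRPML1-DL cells, Tet-induced overnight (~16 h, 37 °C) at 1,500 cells/well, were loaded with Ca8 no-wash dye plus quencher for 45-90 min at room temperature. Compounds were pinned during FDSS kinetic reading; agonist 54-4 at EC80 (4 uM final) then added.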
GLP1R ag: GLP-1 receptor (human) agonism. P43220. HEK293 GLP-1R CRE-luciferase, luminescence, 4-6 h; cells express a hypersensitive GLP-1R form. Potency, µM (series often up to 45.6 µM), inactives show at the top dose activation, hits mostly activators. 380,000 compounds, 0.007% hits. AID 624172; also: potency is read from the fitted curve at half-maximal effect; % of control where 0% means no effect
HEK293 tox: cytotoxicity counter-screen for GLP-1 receptor inverse agonists | 410,000 compounds, 0.13% hits | HEK293 cAMP-luciferase reporter cells, luminescence, 24 h | Potency, µM (top dose mostly 38.3 µM), for the others: at the top dose activity change, negative = inhibition, actives largely listed as inhibitors | AID 624418;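 also: loss of luciferase light is scored as toxicity; potency is read from the fitted curve at half-maximal effect; % is scaled to controls: 0 for no effect and ±100 for the full control effect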
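1536-well qHTS counterscreen of the MLSMR; 200 cells/uL, 12 h pre-incubation, 23 nL cpd, 24 h at 37 deg C 5% CO2, luciferase detection reagent, 12 min RT, luminescence. Inhibition = undesired.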
* = called active by the depositor. Sampled rows, rich in hits. Any-hit rate of the full collection: about 1.8%. Unless noted, calls follow the shape of the dose curve; as a rule, active = well fitted curve in the direction sought with a large enough effect; inconclusive = small, poorly fitted or top-dose-only effect, or another doubt; inactive = no such curve, though single readings can be large; an effect the other way counts as inactive or inconclusive.

For CC(=NNC(N)=S)c1ccc2cc3c(cc2c1)OCO3 the results were GLP-1R inv ag 2.8µM*, TRPML1 agonist -1, TRPML1 inh -12, GLP1R ag 18% and HEK293 tox inconclusive.
For CN(C)CCNC(=O)COc1ccc(C23CC4CC(CC(C4)C2)C3)cc1 the results were GLP-1R inv ag 2.8µM*, TRPML1 agonist 2, TRPML1 inh 21, GLP1R ag 8% and HEK293 tox inconclusive.
`Cc1ccccc1NC(=O)Cn1c(SCC(=O)Nc2ccc(F)cc2)nc2ccccc21` gave GLP-1R inv ag 3%, TRPML1 agonist 0, TRPML1 inh -7 and HEK293 tox 0%.
For CSc1nc(C)cc(Nc2c(C)cc(C)cc2C)n1 the results were GLP-1R inv ag inconclusive, TRPML1 agonist 1, TRPML1 inh 14 and HEK293 tox -2%.
CC1CCN(CCCCOc2ccc(C(C)(C)C)cc2)CC1 was read as GLP-1R inv ag inconclusive, TRPML1 agonist 1, TRPML1 inh -4, GLP1R ag -4% and HEK293 tox -24%.
`O=C(NCC1CCCO1)c1ccc2c(c1)N(Cc1ccc(Cl)cc1)CCS2` (configuration not stated) gave GLP-1R inv ag 10µM*, TRPML1 agonist 1, TRPML1 inh 15, GLP1R ag 8% and HEK293 tox -17%.
`Cc1c(CCNC(=O)C(C)(C)C)sc2nc(-c3ccc(F)cc3)nn12` gave GLP-1R inv ag 1%, TRPML1 agonist 3, TRPML1 inh 0 and HEK293 tox -4%.
For O=C(C1CCN(CCCc2ccccc2)CC1)N(CCc1ccccc1)Cc1ccccc1 the results were GLP-1R inv ag 10µM*, TRPML1 agonist 2, TRPML1 inh 1, GLP1R ag -2% and HEK293 tox inconclusive.
`CC1=C(C(=O)Nc2ccccc2)C(c2ccccn2)n2nc(SCc3ccccc3Cl)nc2N1` (configuration not stated) gave GLP-1R inv ag 3%, TRPML1 agonist 0, TRPML1 inh 4, GLP1R ag -4% and HEK293 tox 7%.
Screening O=C(c1cc(COc2ccc(F)cc2Cl)on1)N1CCN(C2CCCCC2)C(=O)C1 returned GLP-1R inv ag 10µM*, TRPML1 agonist 1, TRPML1 inh -12, GLP1R ag 11% and HEK293 tox -11%.
Screening CCCCCCCCCCCCCCCCCCN(CCCCCCCCCCCCCCCCCC)c1ccc(/C=C/c2ccc(C=O)cc2)cc1 returned TRPML1 agonist 0.
Screening O=C(CCN1CCN(c2ccccc2)CC1)Nc1cccc(Br)c1 returned GLP-1R inv ag 11µM*, TRPML1 agonist -1, TRPML1 inh 14, GLP1R ag 0% and HEK293 tox 14%.
For CCc1ccc2oc(-c3cccc(NC(=O)C(C)(C)Oc4ccc(Br)cc4)c3)nc2c1 the results were GLP-1R inv ag inconclusive, TRPML1 agonist 2, TRPML1 inh -2, GLP1R ag -6% and HEK293 tox 1%.
Screening Cc1ccc(-c2ccc(CCC(=O)O)n2-c2cccc(O)c2)cc1 returned GLP-1R inv ag -2%, TRPML1 agonist 0, TRPML1 inh 16, GLP1R ag -3% and HEK293 tox 9%.
S=C(c1ccc2c(c1)OCO2)N1CCN(c2cccc(Cl)c2)CC1 was read as GLP-1R inv ag inconclusive, TRPML1 agonist 3, TRPML1 inh 4, GLP1R ag 12% and HEK293 tox inconclusive.
For CCC(Sc1nnc(-c2ccc(C)c(Cl)c2)n1CC)C(=O)Nc1nccs1 (configuration not stated) the results were GLP-1R inv ag 6.3µM*, TRPML1 agonist 2, TRPML1 inh 7, GLP1R ag 7% and HEK293 tox 0%.
COC(=O)C1=C(C)N(c2ccc(Cl)c(Cl)c2)C(=O)C1 was read as GLP-1R inv ag 13µM*, TRPML1 agonist 0, TRPML1 inh -10, GLP1R ag -5% and HEK293 tox -11%.
CC(C)c1c(C(=O)N/N=C/c2cccc3ccccc23)nnn1-c1nonc1N was read as GLP-1R inv ag 6.3µM*, TRPML1 agonist 2, TRPML1 inh 0, GLP1R ag -2% and HEK293 tox -20%.
For CCc1cccc(NC(=O)CC(c2ccc(OC)cc2)N2Cc3ccccc3C2=O)c1 (configuration not stated) the results were GLP-1R inv ag 11%, TRPML1 agonist 1, TRPML1 inh -12 and HEK293 tox 3%.
O=C(CC(O)(CC(=O)OCc1ccccc1)C(=O)OCc1ccccc1)OCc1ccccc1 was read as GLP-1R inv ag 8.9µM*, TRPML1 agonist 1, TRPML1 inh -7, GLP1R ag 9% and HEK293 tox -1%.
For COc1ccccc1NC(=O)Cn1c(=O)n(CCc2ccccc2)c(=O)c2c3c(sc21)CN(C(C)=O)CC3 the results were GLP-1R inv ag -6%, TRPML1 agonist -1, TRPML1 inh 13, GLP1R ag 5% and HEK293 tox -20%.
For O=C(OCc1ccco1)c1ccc2c(c1)N(Cc1cccc(F)c1)C(=O)c1ccccc1S2 the results were GLP-1R inv ag inconclusive, TRPML1 agonist 2, TRPML1 inh 50, GLP1R ag 12% and HEK293 tox 7%.
`COc1ccc(-c2nc(CSc3nncn4c3cc3sccc34)c(C)o2)cc1OC` gave GLP-1R inv ag 0%, TRPML1 agonist -1, TRPML1 inh 2 and HEK293 tox -5%.
Screening CCC(C)Sc1cc(-c2nc3ccccn3c2NC2CCCCC2)ccc1OC (configuration not stated) returned GLP-1R inv ag 5.6µM*, TRPML1 agonist 1, TRPML1 inh 23, GLP1R ag -1% and HEK293 tox -22%.
Screening COc1cccc(CNC(=O)c2ccc(-c3nc(COc4ccccc4)c(C)o3)cc2)c1 returned GLP-1R inv ag inconclusive, TRPML1 agonist 4, TRPML1 inh 4 and HEK293 tox 19%.
For COc1ccc2oc(C(=O)N3CCN(C(c4ccccc4)c4ccccc4)CC3)c(C)c2c1 the results were GLP-1R inv ag 5.6µM*, TRPML1 agonist 2, TRPML1 inh -5, GLP1R ag 11% and HEK293 tox 1%.
For COc1ccccc1-c1nc(-c2ccccn2)no1 the results were GLP-1R inv ag 3.5µM*, TRPML1 agonist -1, TRPML1 inh 1, GLP1R ag -23% and HEK293 tox -1%.
Screening COc1ccccc1N1CCN(C2CCCN(C(=O)c3cscn3)C2)CC1 (configuration not stated) returned GLP-1R inv ag -3%, TRPML1 agonist 0, TRPML1 inh -5, GLP1R ag -5% and HEK293 tox -1%.
For O=C(COc1ccccc1)NC1CCCCCCC1 the results were GLP-1R inv ag 11µM*, TRPML1 agonist 1, TRPML1 inh -1, GLP1R ag 5% and HEK293 tox 0%.

Screening results deposited in PubChem BioAssay by National Center for Advancing Translational Sciences (NCATS).
